Source: the supplement of paper PMC6555819

tested on: THRa homodimer (NR concentration 90 nM); test: PBM binding z-score (relative to random genomic background probes); higher = stronger binding; sequences stand for … in GC…GCGATTGACAGCGTAGAATGAAGG
In short: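 For binding z-scores, the reference was random background probes on custom Agilent 4×180K protein-binding microarrays. These arrays were incubated 1 h with ligand-free nuclear receptor dimers in PBS pH 7.4, 2% milk, 0.02% Triton X-100, 1 mM DTT, 0.2 mg/mL BSA and 0.4 mg/ml salmon testes DNA. Fluorescence was scanned after antibody detection of each partner (one per run) and regression-normalized.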

Sequence | PBM binding z-score
CCTTACGGGTCACTGCCAGGTTATAGCATTTGGA | 0.811
TCTTGCAGATCAAGCAGGTTAAGAAAGCCTGAGT | -0.484
AGAACGAGGACAATGAGTTGATAGCACGGGTGGC | 1.15
TCGAGTAGGTTAGTCGGGGCATTCACCCAACATA | 0.381
ATATGTAGGTTACATCTGGGTCATTCAGGCTATG | 1.31
CCGAGTAGGTTATTGGGCATTCAGGCAACGGTGA | 0.103
CCTGCTAGGTCAATAGTCAGCTAAAGCAGCTCGC | 0.258
CGTCCAAGGTCAAGGTCAGTTAAAGAGACTCGAA | 3.3
CAAACTAGGTCAAAGGACAAAGTCGAGCCAACCA | 0.809
ACAGGCAGGTGATGAAGGTAACTCAGGCTATCAT | 0.276
CCGTACGGGTCACTGACAGGTTATAGCATTTGGA | -0.108
CCTAGCAGGCCAATCTGGGTCACTCAAGGCTTGA | 0.369
CAAACTAGGTCAAGGTCAAGGTCGGTTTGTGCCA | 4.73
GTTTACGGGTCAAAGGTTATAGCATGAATAGAAT | 0.0413
GCTGCTAGGTCAGGGTGGTCAGCTAACGGGTACG | 0.797
CCAGACAGGTGAGCAGGTAACTCAGCCTCGATTA | 0.165
TAGCCTAGGCCATTGGGCCAGTATAGTACGCATC | -0.972
GCGACTGGGGCAAAGCAGGTTACGATAAGGTTGG | 0.0259
CGTACGAGGGCATGAGTTGATAGCAAATGCCGAT | -0.172
GTACCAAGGTGAATAGGTCCTTGATGAGTAGGCG | 0.287
GTCCCAAGGTGAATAGGTCGTTGATGAGTAGGCG | 0.76
GGAACGAGGGAAAAGTTGATAGCATCTGTCGACG | -1.15
